# Several values for one entry are separate records, joined by “and”; a condition that tells them apart may be missing. Identical values can stand only once. Inconclusive results are not listed. Entries that show only a call come without a potency. Activity calls are given as the source filed them. The call rests on the fitted dose curve; in most records, active means well fitted inhibition curve with a large enough effect; inconclusive means small, poorly fitted or top-dose-only effect; inactive means flat fitted curve, though single readings scatter.
# Legend:
# HaCat [1] = assay: Cytotoxic Profiling of Annotated Libraries Using Quantitative High-Throughput Screening (AID 1296008); conditions: Five cell lines viability, CellTiter-Glo ATP luminescence, 48-72 h; max response: hits give low values
# Method in brief: (§1)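 Cells exposed to compounds for 48 or 72 hr at 37 degrees Celsius. Viability read as ATP-coupled luminescence with CellTiter-Glo after 10 min at room temperature.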
# KB-3-1 = assay: as above; conditions: Five cell lines viability, CellTiter-Glo ATP luminescence, 48-72 h; max response: hits give low values
# Method in brief: as §1
# NIH3T3 = assay: as above; conditions: Five cell lines viability, CellTiter-Glo ATP luminescence, 48-72 h; max response: hits give low values
# Method in brief: as §1
# HACAT [2] = assay: qHTS assay to identify novel small-molecules to repurpose for Merkel cell carcinoma treatment (AID 1296009); conditions: MCC and control cell lines, CellTiter-Glo viability, 72 h; at 44.8 µM (top of the series) unless noted
# Method in brief: (§2)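 Dose-response viability screen; 72 hr exposure at 37 degree celsius; CellTiter-Glo added, 10 min room temperature, luminescence read; RLUs scaled between no-cell and DMSO wells.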
# MCC-13 = assay: as above; conditions: MCC and control cell lines, CellTiter-Glo viability, 72 h; series mostly up to 46 µM
# Method in brief: as §2
# HEK293T = assay: as above; conditions: MCC and control cell lines, CellTiter-Glo viability, 72 h; at 44.8 µM (top of the series) unless noted
# Method in brief: as §2
# TAB165 = assay: qHTS profiling for inhibitors of Plasmodium falciparum proliferation (AID 504749); conditions: P. falciparum in erythrocytes, SYBR Green DNA, 72 h; series mostly up to 28.7 µM
# Method in brief: (§3)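 Each compound contacts P. falciparum-infected red blood cells for 72 h at 37 C; lysis buffer (Tris, EDTA, saponin, Triton X, SYBR Green I) is added and fluorescence measured next morning; values normalized to controls.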
# W2 = assay: as above; conditions: P. falciparum in erythrocytes, SYBR Green DNA, 72 h; series mostly up to 28.7 µM
# Method in brief: as §3
# HEK293 = assay: Cytotoxic Profiling of Annotated Libraries Using Quantitative High-Throughput Screening (AID 1296008); conditions: Five cell lines viability, CellTiter-Glo ATP luminescence, 48-72 h; max response: hits give low values
# Method in brief: as §1
# Further: nearly all actives have a fitted effect of over 60% in size.
# Potency means the concentration at half of the fitted maximal effect.
smiles,measurement,setting,value
CN1CCC[C@H]1CCO[C@](C)(c1ccccc1)c1ccc(Cl)cc1,outcome,HaCat [1],inactive
same,max response,KB-3-1,-5.55% (inactive)
same,max response,NIH3T3,-18.8% (inactive)
same,outcome,HACAT [2],inactive
same,Potency,MCC-13,inactive
C[C@@H](O[C@H]1OCCN(Cc2n[nH]c(=O)[nH]2)[C@@H]1c1ccc(F)cc1)c1cc(C(F)(F)F)cc(C(F)(F)F)c1,max response,HaCat [1],-38.5% (inactive)
same,Potency,KB-3-1,26.4 µM (active)
same,max response,NIH3T3,-21.1% (inactive)
same,Potency,MCC-13,inactive
CN1CCc2c(n(Cc3ccc(C(=O)NO)cc3)c3ccccc23)C1,Potency,MCC-13,inactive
CN1CCN(c2cccc(Nc3nc4c(-c5ccc(S(C)(=O)=O)cc5)cccn4n3)c2)CC1,Potency,HaCat [1],14.8 µM (active) and 5.17 µM (active)
same,outcome,KB-3-1,inactive
same,max response,NIH3T3,-10.8% (inactive) and -33.2% (inactive)
same,Potency,MCC-13,inactive
COc1ccc(-c2oc3c(CC=C(C)C)c(O)cc(O)c3c(=O)c2O)cc1,outcome,HaCat [1],inactive
same,max response,KB-3-1,6.49% (inactive)
same,outcome,NIH3T3,inactive
same,outcome,HACAT [2],inactive
same,Potency,MCC-13,inactive
CNC(=O)c1cc(Oc2ccc(NC(=O)Nc3ccc(Cl)c(C(F)(F)F)c3)c(F)c2)ccn1,outcome,HaCat [1],inactive
same,max response,KB-3-1,1.15% (inactive)
same,max response,NIH3T3,-27% (inactive)
same,outcome,HACAT [2],inactive
C[C@@H]1[C@H](C)CC[C@]2(C(=O)O)CC[C@]3(C)C(=CC[C@@H]4[C@@]5(C)CC[C@H](O)C(C)(C)[C@H]5CC[C@]43C)[C@@H]12,outcome,HACAT [2],inactive [at 92 µM]
same,outcome,HEK293T,inactive [at 92 µM]
same,Potency,MCC-13,inactive
COc1cc2c(cc1Cc1cccc(Cl)c1F)c(=O)c(C(=O)O)cn2[C@H](CO)C(C)C,max response,HaCat [1],-24.6% (inactive)
CN1C(=O)C[C@H](C(=O)N[C@@H](Cc2cnc[nH]2)C(=O)N2CCC[C@@H]2C(N)=O)NC1=O,max response,HaCat [1],-3.47% (inactive)
same,outcome,KB-3-1,inactive
same,outcome,NIH3T3,inactive
same,Potency,MCC-13,inactive
CCN(CC)CCCCNc1nc2cc(Cl)c(Cl)cc2nc1-c1ccc(-c2cccs2)s1,Potency,KB-3-1,13.2 µM (active)
Clc1ccc(COC(Cn2ccnc2)c2ccc(Cl)cc2Cl)c(Cl)c1 (configuration not stated),Potency,TAB165,1 µM (active)
same,Potency,W2,2.28 µM (active)
same,Potency,MCC-13,inactive
CNC1CCC(N(Cc2cccc(-c3ccncc3)c2)C(=O)c2sc3ccccc3c2Cl)CC1 (configuration not stated),Potency,HEK293,8.33 µM (active) and 7.31 µM (active)
same,Potency,MCC-13,inactive
CC(C)C[C@@H](C(=O)N[C@H](C(=O)OC1CCCC1)c1ccccc1)[C@H](O)C(=O)NO,Potency,HEK293,18.7 µM (active)
same,Potency,MCC-13,inactive
Cc1ccc(NC(=O)c2cccc(N(C)C)c2)cc1NC(=O)c1ccc(O)cc1,outcome,HaCat [1],inactive
same,max response,KB-3-1,5.76% (inactive)
same,max response,NIH3T3,3.99% (inactive)
same,outcome,HACAT [2],inactive
same,Potency,MCC-13,inactive
COc1ccc2cc1Oc1ccc(cc1)C[C@H]1c3cc(c(OC)cc3CCN1C)Oc1c(OC)c(OC)cc3c1[C@H](C2)N(C)CC3,max response,NIH3T3,-30.2% (inactive)
same,Potency,MCC-13,inactive
CO[C@H]1O[C@@H]2O[C@@]3(C)CC[C@@H]4[C@@H](C)CC[C@@H]([C@H]1C)[C@@]24OO3,max response,HaCat [1],-9.33% (inactive)
same,outcome,KB-3-1,inactive
same,outcome,NIH3T3,inactive
same,Potency,MCC-13,inactive
Cc1ccc2c(c1)C(=O)[C@]1(O)CCN(c3ccccc3)C1=N2,max response,HEK293,-19.6% (inactive)
same,Potency,MCC-13,inactive
Fc1ccc(C(c2ccc(F)cc2)N2CCN(CC=Cc3ccccc3)CC2)cc1,Potency,W2,8.49 µM (active)
same,Potency,MCC-13,inactive
CC(C)c1c(C(=O)Nc2ccccc2)c(-c2ccccc2)c(-c2ccc(F)cc2)n1CC[C@H](O)C[C@@H](O)CC(=O)O,Potency,HaCat [1],20.9 µM (active)
same,max response,NIH3T3,-10.9% (inactive)
same,Potency,MCC-13,inactive
CC[C@H](C)n1cc(C)c2c(C(=O)NCc3c(C)cc(C)[nH]c3=O)cc(-c3ccc(N4CCNCC4)nc3)cc21,outcome,HaCat [1],inactive
same,outcome,NIH3T3,inactive
same,outcome,HACAT [2],inactive
same,Potency,MCC-13,inactive
Cc1nn(Cc2ccccc2Cl)c(C)c1CN(C)CC(O)COc1ccc(Cl)cc1 (configuration not stated),Potency,HEK293,18.7 µM (active)
same,Potency,MCC-13,inactive
O=C1CN2Cc3c(ccc(Cl)c3Cl)N=C2N1,max response,HaCat [1],-28.5% (inactive)
same,Potency,MCC-13,inactive
Cc1ccccc1C(=O)c1ccc(Nc2ccc(Br)cc2N)cc1Cl,max response,HaCat [1],-2.01% (inactive)
same,max response,NIH3T3,-21.7% (inactive)
same,Potency,MCC-13,inactive
CN(C)CC[C@H](CSc1ccccc1)Nc1ccc(S(=O)(=O)NC(=O)c2ccc(N3CCN(Cc4ccccc4-c4ccc(Cl)cc4)CC3)cc2)cc1[N+](=O)[O-],Potency,HaCat [1],18.7 µM (active)
same,max response,KB-3-1,2.51% (inactive)
same,Potency,MCC-13,inactive
CC(C)(F)C[C@H](N[C@@H](c1ccc(-c2ccc(S(C)(=O)=O)cc2)cc1)C(F)(F)F)C(=O)NC1(C#N)CC1,outcome,HaCat [1],inactive
same,max response,KB-3-1,7.07% (inactive)
same,max response,NIH3T3,-18% (inactive)
same,outcome,HACAT [2],inactive
same,Potency,MCC-13,inactive
CN[C@H]1[C@@H](O[C@@H]2[C@H](O[C@@H]3[C@@H](O)[C@@H](O)[C@@H](N=C(N)N)[C@@H](O)[C@@H]3N=C(N)N)O[C@H](C)[C@@]2(O)C=O)O[C@@H](CO)[C@@H](O)[C@H]1O,outcome,KB-3-1,inactive
same,"activity change, negative = cytotoxicity",MCC-13,0.63% [at 9.22 µM] (inactive)
O=C(Nc1cccc2c(=O)cc(-c3nn[nH]n3)oc12)c1ccc(OCCCCc2ccccc2)cc1,outcome,HaCat [1],inactive
same,max response,KB-3-1,-16.8% (inactive)
same,max response,NIH3T3,-4.19% (inactive)
same,outcome,HACAT [2],inactive
same,Potency,MCC-13,inactive
COc1c(C)c2c(c(O)c1CC=C(C)CCC(=O)O)C(=O)OC2,max response,HaCat [1],-8.02% (inactive)
same,Potency,NIH3T3,3.72 µM (active)
COc1ccc2nc3cc(Cl)ccc3c(Nc3cc(CN4CCCC4)c(O)c(CN4CCCC4)c3)c2n1,outcome,HaCat [1],inactive
same,max response,NIH3T3,-1.17% (inactive)
same,outcome,HACAT [2],inactive
same,Potency,MCC-13,inactive
CN(C)S(=O)(=O)c1ccc2c(c1)C(=Cc1cc3c([nH]1)CCCC3)C(=O)N2,max response,KB-3-1,-0.966% (inactive)
same,Potency,MCC-13,inactive
CNC(=O)[C@H](Cc1ccccc1)NC(=O)[C@H](CC(C)C)[C@H](CSc1cccs1)C(=O)NO,Potency,HaCat [1],13.2 µM (active)
same,max response,KB-3-1,2.61% (inactive)
same,max response,NIH3T3,0.205% (inactive)
same,Potency,MCC-13,inactive
CC1(C)OC2CC3C4CC(F)C5=CC(=O)C=CC5(C)C4C(O)CC3(C)[C@]2(C(=O)CO)O1 (some centres not stated),Potency,MCC-13,inactive
CCCCc1ccc(NS(=O)(=O)c2ccc(C)c(C(=O)N3CCN(c4cccc(C)c4C)CC3)c2)cc1,max response,HaCat [1],-17% (inactive)
same,Potency,MCC-13,inactive
CON(C)C(=O)N1N=C(c2cc(F)ccc2F)S[C@]1(CCCN)c1ccccc1,max response,HaCat [1],-26.8% (inactive)
same,Potency,KB-3-1,0.0008 µM (active)
same,max response,NIH3T3,-18.9% (inactive)
same,Potency,MCC-13,0.0093 µM (active)

# Source: PubChem BioAssay (NCATS)
